Measurements taken from the supplement of paper PMC11383364.
± gives the standard deviation of the averaged measurements.

system: SUM149; assay: percent difference in area under dose-response curve of relative cell number, RPMI vs HPLM; higher = drug relatively more effective in HPLM than RPMI (negative = less effective in HPLM); details: treatment time: 72 h; dose range: 10-point, 1 nM to 20 µM; media compared: RPMI vs HPLM

For `Cc1nc(Nc2ncc(C(=O)Nc3c(C)cccc3Cl)s2)cc(N2CCN(CCO)CC2)n1` [Dasatinib], which “percent difference in area under dose-response curve” value (shortened to “percent difference in area”) is on record?
Its value is 41.7%.

With `COc1cccc2c1C(=O)c1c(O)c3c(c(O)c1C2=O)C[C@@](O)(C(C)=O)C[C@@H]3O[C@H]1C[C@H](N)[C@H](O)[C@H](C)O1` [Daunorubicin_HCl] as the compound, how does the “percent difference in area” value read?
Its value is -26.8%.

For `O=C(c1cc(Cc2n[nH]c(=O)c3ccccc23)ccc1F)N1CCN(C(=O)C2CC2)CC1` [Olaparib], which “percent difference in area” value is on record?
The value was -24.4 ± 6.6%.

For `Cn1cc(CNCC2CCN(c3ncc(C(=O)NO)cn3)CC2)c2ccccc21`, which “percent difference in area” value is on record?
Its value is -19.7%.

For `COC1=CC(c2cc3ccccc3[nH]2)=N/C1=C\c1[nH]c(C)cc1C` [Obatoclax_mesylate], which “percent difference in area” value is on record?
The value was -8.47%.

Which “percent difference in area” value does the source give for `CNCCC(Oc1ccc(C(F)(F)F)cc1)c1ccccc1` (centres undefined) [Fluoxetine] here?
Its value is 0.518%.

How did the “percent difference in area” value turn out when `C=C(c1ccc(C(=O)O)cc1)c1cc2c(cc1C)C(C)(C)CCC2(C)C` [Bexarotene] was run?
The value was -2.87%.

How did the “percent difference in area” value turn out when `CC1(C)C(N(O)C(=O)Nc2ccc(Cl)cc2)N(c2ccc(Cl)cc2)C(=O)N1CC(=O)NN=CC=Cc1ccc([N+](=O)[O-])o1` (centres undefined) [Eeyarestatin_I] was run?
Its value is -5.38%.

With `CN(C)CCCn1cc(C2=C(c3c[nH]c4ccccc34)C(=O)NC2=O)c2ccccc21` as the compound, how does the “percent difference in area” value read?
The value was 0.14%.

With `NC(=O)Nc1sc(-c2ccc(F)cc2)cc1C(N)=O` as the compound, how does the “percent difference in area” value read?
Its value is 6.37%.

For `C[C@@H](O[C@H]1OCCN(Cc2n[nH]c(=O)[nH]2)[C@H]1c1ccc(F)cc1)c1cc(C(F)(F)F)cc(C(F)(F)F)c1` [Aprepitant], which “percent difference in area” value is on record?
The value was -2%.

For `O=C(/C=C/c1cccnc1)NCCCCC1CCN(C(=O)c2ccccc2)CC1`, which “percent difference in area” value is on record?
Its value is -32.8%.

With `COc1cc([C@@H]2c3cc4c(cc3[C@@H](O[C@@H]3O[C@@H]5CO[C@@H](c6cccs6)O[C@H]5[C@H](O)[C@H]3O)[C@H]3COC(=O)[C@H]23)OCO4)cc(OC)c1O` [Teniposide] as the compound, how does the “percent difference in area” value read?
The value was -42.7%.

How did the “percent difference in area” value turn out when `COc1cccc2c1C(=O)c1c(O)c3c(c(O)c1C2=O)C[C@@](O)(C(=O)CO)C[C@@H]3O[C@H]1C[C@H](N)[C@H](O)[C@H](C)O1` [Doxorubicin] was run?
The value was -24.4%.

How did the “percent difference in area” value turn out when `CN(C)Cc1c(C(=O)NCCOc2ccc(C(=O)NO)cc2)oc2ccccc12` was run?
Its value is 0.731%.

For `CCN(CC)CCCCNc1ncc2cc(-c3cc(OC)cc(OC)c3)c(NC(=O)NC(C)(C)C)nc2n1`, which “percent difference in area” value is on record?
The value was 1.69%.

How did the “percent difference in area” value turn out when `O=c1[nH]cc(F)c(=O)[nH]1` [5_Fluorouracil] was run?
The value was 0.782%.

With `Nc1ccc(-c2ccc3ncc4ccc(=O)n(-c5cccc(C(F)(F)F)c5)c4c3c2)cn1` [Torin_2] as the compound, how does the “percent difference in area” value read?
The value was -2.02%.

For `Cc1cnc(Nc2ccc(OCCN3CCCC3)cc2)nc1Nc1cccc(S(=O)(=O)NC(C)(C)C)c1` [Fedratinib], which “percent difference in area” value is on record?
Its value is -9.15%.

With `CC[C@H](CO)Nc1nc(NCc2ccccc2)c2ncn(C(C)C)c2n1` [Roscovitine] as the compound, how does the “percent difference in area” value read?
Its value is -1.29%.

Which “percent difference in area” value does the source give for `Cc1[nH]c(/C=C2\C(=O)Nc3ccc(S(=O)(=O)Cc4c(Cl)cccc4Cl)cc32)c(C)c1C(=O)N1CCC[C@@H]1CN1CCCC1` here?
The value was -10.1%.

For `O=C(Nc1cccc(Cl)c1)Nc1ncc(CCNc2ncnc3ccsc23)s1` [SNS314_Mesylate], which “percent difference in area” value is on record?
Its value is -24.4%.

How did the “percent difference in area” value turn out when `Cc1cc(=O)oc2c(C=O)c(O)ccc12` was run?
Its value is 5.18%.

`CS(=O)(=O)c1cccc(CNc2nc(Nc3ccc4c(c3)CCC(=O)N4)ncc2C(F)(F)F)c1` was tested. Which “percent difference in area” value did it give?
The value was -3.53%.

`O=S(=O)(N=Cc1c(O)ccc2ccccc12)c1cccs1` was tested. Which “percent difference in area” value did it give?
Its value is -2.44%.

`Cc1ccc(C(=O)c2cc(O)c(O)c([N+](=O)[O-])c2)cc1` [Tolcapone] was tested. Which “percent difference in area” value did it give?
The value was -5.18%.

For `N#CCNC(=O)c1ccc(-c2ccnc(Nc3ccc(N4CCOCC4)cc3)n2)cc1`, which “percent difference in area” value is on record?
Its value is 7.22%.

With `COc1cc2c(Oc3ccc4[nH]c(C)cc4c3F)ncnc2cc1OCCCN1CCCC1` [Cediranib] as the compound, how does the “percent difference in area” value read?
The value was 1%.

`CC(C)C[C@H](NC(=O)[C@H](Cc1ccccc1)NC(=O)c1cnccn1)B(O)O` [Bortezomib] was tested. Which “percent difference in area” value did it give?
Its value is -29.8%.

With `C[C@H]1[C@H](OC(=O)CCC(=O)O)O[C@@H]2O[C@@]3(C)CC[C@H]4[C@H](C)CC[C@@H]1[C@@]24OO3` [Artesunate] as the compound, how does the “percent difference in area” value read?
Its value is -1.87%.

With `CNC(=O)c1ccccc1Sc1ccc2c(/C=C/c3ccccn3)n[nH]c2c1` [Axitinib] as the compound, how does the “percent difference in area” value read?
Its value is -0.398%.

For `Cc1ccc(C(=O)N(CCCN)[C@@H](c2nc3cc(Cl)ccc3c(=O)n2Cc2ccccc2)C(C)C)cc1` [Ispinesib], which “percent difference in area” value is on record?
Its value is -43.4%.

Which “percent difference in area” value does the source give for `Cc1ccc([N+](=O)[O-])cc1S(=O)(=O)N(C)/N=C/c1cnc2ccc(Br)cn12` here?
Its value is -9.04%.

`CC1=C(/C=C/C(C)=C/C=C/C(C)=C/C(=O)Nc2ccc(O)cc2)C(C)(C)CCC1` [Fenretinide] was tested. Which “percent difference in area” value did it give?
The value was -3.15%.
